In PubChem BioAssay (NCI) one finds growth data, which are given here for 13 compounds.

The panel holds about 83,000 compounds, 20% with a hit somewhere; the sample as a whole holds those more often.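 Activity criterion: percent growth below 10, measured after cells in 96-well plates were exposed to a single compound concentration for 48 hours.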 Unmarked numbers belong to inactive results. Activity calls are given as the source filed them.

Experiment in all cases: NCI-60 one-dose screen, 48 h (100 = growth as untreated, 0 = no growth, -100 = all killed)
Conditions in all cases: 10 µM unless noted

Test [1] has as its system NCI-H23 lung.
Test [2] deals with NCI-H226 lung.
Test [3] relates to NCI-H322M lung.
Test [4] relates to HOP-62 NSCLC.
Test [5] concerns NCI-H460 lung.
For test [6], the system named is HOP-92 NSCLC.
Test [7] has as its system NCI-H522 lung.
In test [8] the test system is A549/ATCC NSCLC.
Test [9] concerns 786-0 renal.
Test [10] deals with COLO 205 colon.

In the case of `O=C(N/N=C\c1ccc(N(CCCl)CCCl)cc1Cl)c1cccnc1`, the growth in test [1] is 70.5%; in test [2] it was -48.5% (active); in test [3], 133%; in [4], 72.2%; in test [5], 7.56% (active); in [6] it was 74.3%. Besides, the growth was 116% in test [7], 60.4% in test [8], 66.9% in [9] and 83% in test [10].
`CC[C@H](C)[C@H](NC(=O)[C@H]1CCCCN1C)C(=O)N(C)[C@H](C[C@@H](OC(C)=O)c1nc(C(=O)N[C@@H](Cc2ccccc2)C[C@H](C)C(=O)OC)cs1)C(C)C`: the growth was 11.8% in test [1]; 12.6% in [2]; 49.3% in test [3]; 20.6% in [4]; 14.6% in test [5]; -0.123% (active) in [6]. Further, the growth in test [7] is -19.8% (active); in test [8], 8.91% (active); in test [9] it was 11.8%; in test [10], -39.7% (active).
Regarding `COc1ccc(Nc2ccnc3cc(Cl)ccc23)cc1CN(CCCl)CCCl`, the growth in test [1] was -46.7% (active); in test [2], 22.9%; in test [3], -34% (active); in test [4], -38.8% (active); in test [5], -18.2% (active); in test [6] it was -39% (active). Also, the growth was -47.6% (active) in test [7], 1.03% (active) in [8], -53.3% (active) in test [9] and -37.1% (active) in test [10].
Regarding `C=CC[PH+](c1ccccc1)c1ccccc1.C=CC[PH+](c1ccccc1)c1ccccc1.[Cl][Pt][Cl]`, the growth is 58.8% in [1]; 73.9% in test [2]; 101% in test [3]; 95.8% in test [4]; 91.9% in test [5]; 16% in test [6]. Moreover, the growth in [7] was 9.41% (active); in [8], 88.2%; in test [9] it was 49.7%; in test [10], 22.2%.
For the compound `Nc1c(F)cc(-c2nc3cc(F)ccc3[se]2)cc1F`, the growth in test [1] is 49.4%; in [2], -11.3% (active); in test [3] it was 70.8%; in test [4], 58.9%; in test [5] it was 14.5%; in [6], 74.8%. Further, the growth is 84.8% in test [7], 46.5% in test [8], 104% in [9] and 13.4% in test [10].
Take `ClC1=C(Cl)C(Cl)(C2(Cl)C(Cl)=C(Cl)C(Cl)=C2Cl)C(Cl)=C1Cl`: the growth in test [1] was -14.4% (active); in [2] it was -81.5% (active); in [3] it was 98.3%; in [4], 60.4%; in test [5], 67.6%; in [6] it was -63.5% (active). Besides, the growth in test [7] is -68.2% (active); in test [8], 45%; in [9], -66.4% (active); in test [10], -68.6% (active).
As for `O=C(CCCC1CCCCC1)OCC(Cl)(Cl)Cl`, the growth is 94.3% in [1]; 99% in [2]; 104% in test [3]; 98.7% in [4]; 101% in [5]; 77.5% in test [6]. For the same compound, the growth was 96.2% in [7], 107% in [8], 102% in test [9] and 101% in [10].
Take `O=C(CCl)c1ccc([N+](=O)[O-])o1`: the growth in [1] is 5.38% (active); in test [2], 42.9%; in [3], 98.4%; in test [4], 86.4%; in test [5], 76.3%; in test [6] it was -56% (active). Also, the growth was -56.7% (active) in test [7], 106% in [8], -28.7% (active) in [9] and -86% (active) in test [10].
As for `Cc1ccccc1NC(=NCCCN1CC1)Nc1ccccc1C`, the growth in test [1] is 97.7%; in test [2] it was 83.1%; in test [3] it was 97.6%; in [4], 119%; in test [5] it was 81.7%; in [6], 77.2%. Also, the growth in test [7] is 84.9%; in test [8], 86.4%; in test [9], 100%; in test [10] it was 102%.
With `O=P(Oc1ccc(Cl)cc1)(N1CC1)N1CC1`, the growth in [1] is 65.4%; in test [2], 87.8%; in test [3], 99.6%; in test [4] it was 81.3%; in test [5], 39.3%; in test [6], 81.2%. The growth was 66.8% in test [7], 60.2% in test [8], 84.5% in test [9] and 94.6% in [10].
With `C/C=C(\C)C(=O)O[C@@H]1C(O)[C@H]2OC(COC(=O)CCC(=O)CCCCCC[C@H](CCCCC)O[C@@H]3OC(C)[C@H](OC(C)=O)C(O)[C@H]3O2)[C@H]1OC(=O)/C=C/c1ccccc1` (stereo not given in full), the growth was 37.1% in test [1]; 1.09% (active) in test [2]; 27% in test [3]; -2.42% (active) in test [4]; 15.9% in test [5]; -11.4% (active) in test [6]. The growth in [7] is 20.9%; in test [8], 20.2%; in [9], 5.52% (active); in [10] it was -2.63% (active).
On to `COc1cc(NC(C)CCCNC2CN3CCC2CC3)c2ncccc2c1` (stereo not given), for which the growth in [1] was 84.5%; in test [2], 87.4%; in test [3], 63.3%; in [4], 75.8%; in test [5] it was 106%; in test [6], 46.6%. Also, the growth in test [7] is 82.1%; in test [8], 95.1%; in test [9], 62.5%; in test [10] it was 35.3%.
Regarding `CC(C)(N)Cc1ccccc1`, the growth in test [1] is 113%; in test [2], 107%; in test [3] it was 105%; in test [4] it was 118%; in test [5], 111%; in [6], 87.8%. Further, the growth was 90.9% in test [7], 103% in test [8], 91.3% in [9] and 116% in test [10].
